In the library only some 11% were active in any assay of this set; here they are far more common.
IMPase cell inh: qHTS Assay for Identifying the Cell-Membrane Permeable IMPase Inhibitors | Inositol monophosphatase 1 (Rattus norvegicus), P97697 | CHO-M1 cells, IP1 accumulation, HTRF TR-FRET ratio | inhibition (IP1 accumulation), % at 46.1 µM | 120,000 tested, under 10 active; active = well fitted curve in the direction sought with a large enough effect in the signal ratio, not every such curve was filed as active; inconclusive = small, poorly fitted or top-dose-only effect, or a change in a side signal; inactive = no such curve, though single readings can be large or run the other way; the % refers to the signal ratio;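 note: cells stimulated with carbachol in lithium chloride buffer; plate controls were DMSO basal wells for no effect and reference inhibitor wells for full effect; higher means more IMPase inhibition seen as more IP1 and lower FRET ratio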
Target sequence (P97697 whole entry, looked up): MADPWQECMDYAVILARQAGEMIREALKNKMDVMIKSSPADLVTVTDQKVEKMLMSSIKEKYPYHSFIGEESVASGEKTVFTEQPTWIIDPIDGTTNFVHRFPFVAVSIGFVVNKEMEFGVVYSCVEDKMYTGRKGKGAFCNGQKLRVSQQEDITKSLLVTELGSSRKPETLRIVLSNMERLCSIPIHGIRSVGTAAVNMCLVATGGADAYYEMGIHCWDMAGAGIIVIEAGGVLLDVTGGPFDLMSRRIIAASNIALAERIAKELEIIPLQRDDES
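Elevated IP1 in lysates lowers TR-FRET signal (665/620 ratio and 620 channel reported). Cells were CHO-M1, given carbachol (50 uM as added) plus 50mM LiCl, pH 7.4, 30 min, 37C; compounds titrated up to 46 uM; AC50 by Hill equation.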
PNC assembly inh: High Content Assay for Compounds that inhibit the Assembly of the Perinucleolar Compartment. PC3M PTB-GFP, PNC prevalence imaging, 16 h; stronger effect = lower value. activity change (PNC), negative = inhibition, % at 10 µM. actives 3.1% (n = 140,000). AID 2417, 2010;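 active = readout at or below -70, meaning at least 70% loss of cells showing the perinucleolar compartment, a nuclear body marking cancer cells; inconclusive = readout between -30 and a set limit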;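 note: plate controls were DMSO wells for no effect and camptothecin positive control wells for full effect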
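Compounds are pinned in duplicate onto adhered PC3M cells stably expressing GFP-tagged PTB and incubated 16 h at 37 C. Cells are then fixed, nuclei stained with Hoechst, and PNC-positive cells counted.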
ALDH1A1 inh: qHTS Assay for Inhibitors of Aldehyde Dehydrogenase 1 (ALDH1A1) | Aldehyde dehydrogenase 1A1 (Homo sapiens), P00352 | Purified ALDH1A1, NADH fluorescence, propionaldehyde substrate | actives 7.3% (n = 220,000) | Potency, µM (titrated, usually from 75.3 µM), inactives show top-dose activity, negative = inhibition, most hits filed as inhibitors;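 note: potency is the fitted concentration of half-maximal effect; plate controls were no enzyme wells and a reference inhibitor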
Target sequence (P00352 whole entry, looked up): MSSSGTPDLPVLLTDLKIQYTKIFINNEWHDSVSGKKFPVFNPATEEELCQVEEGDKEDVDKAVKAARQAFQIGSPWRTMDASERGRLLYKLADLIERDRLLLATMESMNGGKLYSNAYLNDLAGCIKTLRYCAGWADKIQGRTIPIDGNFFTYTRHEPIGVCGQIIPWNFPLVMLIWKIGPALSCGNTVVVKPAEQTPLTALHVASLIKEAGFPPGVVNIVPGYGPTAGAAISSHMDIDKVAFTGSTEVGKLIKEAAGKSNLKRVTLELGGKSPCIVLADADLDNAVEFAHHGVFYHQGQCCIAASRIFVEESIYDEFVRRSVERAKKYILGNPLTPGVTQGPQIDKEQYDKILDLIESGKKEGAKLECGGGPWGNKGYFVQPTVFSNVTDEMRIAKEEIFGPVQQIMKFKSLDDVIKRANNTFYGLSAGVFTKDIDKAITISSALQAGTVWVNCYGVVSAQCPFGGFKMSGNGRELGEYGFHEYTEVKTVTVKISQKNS
HPGD block: qHTS Assay for Inhibitors of HPGD (15-Hydroxyprostaglandin Dehydrogenase) | 15-hydroxyprostaglandin dehydrogenase [NAD(+)] (Homo sapiens), P15428 | purified HPGD, NADH fluorescence kinetic, PGE2 substrate | actives 4.3% (n = 150,000) | Potency, µM, without a hit: top-dose activity change, negative = inhibition, actives largely listed as inhibitors | AID 894, 2007; note: potency is the fitted concentration of half-maximal effect
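NADH formation kinetics: reaction with 30 uM PGE2 and 1 mM NAD+ (final), 20 nM enzyme, Tris-HCl pH 8 with Tween 20, after 15 min compound preincubation at room temperature. Fluorescence change, last versus first of five reads.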
IMPase Li cell: qHTS Assay for Identifying the Cell-Membrane Permeable IMPase Inhibitors: Potentiation with Lithium. actives 0.35% (n = 210,000). Potency, µM (doses to about 59.4 µM), for inactives: at the top dose activity, negative = IMPase inhibition, usual class: inhibitors. CHO-M1 cells, IP1 TR-FRET (IP-One), carbachol + lithium; active = well fitted inhibition curve with a large enough effect; inconclusive = small, poorly fitted or top-dose-only effect; inactive = no such curve, though single readings can be large or run the other way;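 note: IP1 builds up when IMPase is blocked and the TR-FRET signal falls; potency is the fitted concentration of half-maximal effect; plate controls were basal vehicle for no effect and high inhibitor control for full effect; nearly all actives have a fitted effect of over 50% in size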
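Readout is a homogeneous TR-FRET IP1 immunoassay (Ex 320, Em 665 and 620), where raised cytosolic IP1 lowers signal. Cells were CHO-M1 treated 30 min at 37C with test compounds plus a little lithium; AC50 values came from Hill-equation fitting.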
Starred values were filed as active, the others as inactive; ? = inconclusive; nt = no result given; ! = a repeat was not active; [ ] = dose if it differs, or a comment. Unless noted, calls come from the whole dose curve; as a rule, active = well fitted inhibition curve with a large enough effect (not every such curve was filed as active); inconclusive = small, poorly fitted or top-dose-only effect, or another doubt; inactive = no such curve, though single readings can be large or run the other way. Unless noted, % is set by controls: 0 for no effect and ±100 for the full control effect.

SMILES | IMPase cell inh | PNC assembly inh | ALDH1A1 inh | HPGD block | IMPase Li cell
CCOC(=O)CSc1nc2ccccc2n1CC(=O)NC(C)(C)C | -20 | ? | -5% | -4% | -2%[38.3 µM]
Cc1ccccc1NC(=O)N1CCN(S(=O)(=O)c2ccccc2)CC1 | nt | nt | -3% | nt | 2%
COc1ccccc1Nc1ccc([N+](=O)[O-])cc1N | nt | 9 | -8% | -11% | 8%
CCN(C(=O)c1ccco1)c1nnc(-c2ccc(OC)cc2)s1 | -7 | -100* | ? | ? | -16%
O=C(Nc1ccccc1)c1ccc(N2CCN(c3ccccn3)CC2)c(S(=O)(=O)N2CCOCC2)c1 | 3 | -25 | 28µM* | ? | 47%[38.3 µM]
CCCCn1nc(NC(=O)c2cccs2)c2cc3cc(OC)ccc3nc21 | 2 | ? | ? | ? | 15%
COc1ccc2[nH]cc(CCNc3ccnc(-c4cccc(NS(C)(=O)=O)c4)n3)c2c1 | nt | nt | ? | -21% | 3%
CN(C(=O)Cn1nnc(-c2cccc(C(F)(F)F)c2)n1)C1CCCCC1 | -3 | 57 | 35µM* | -8% | -3%[38.3 µM]
COc1ccccc1NS(=O)(=O)c1ccc(O)c(NC(=S)NCC2CCCO2)c1 (configuration not stated) | nt | nt | 5.6µM* | nt | nt
Cc1ccc(NC(=S)NNC(=S)Nc2ccc(C)cc2C)cc1 | nt | nt | 0.45µM* | nt | 17%
CCCCNC(=S)Nc1ccc2nc3n(c(=O)c2c1)CCCCC3 | nt | 4 | -14% | 14µM* | -1%
CCc1cccc(OCCn2ccnc2)c1 | nt | -90* | ? | -23% | 2%
Cc1onc(-c2ccccc2)c1CNS(=O)(=O)c1cccc(Br)c1 | nt | nt | 2.8µM* | nt | nt
Cc1nc(N2CCN(C(=O)COc3ccccc3)CC2)c2c(C)c(C)sc2n1 | 13 | -22 | 11µM* | ? | 31%[38.3 µM]
CCC1(C)NC(=O)N(/N=C/c2cc(OC)c(O)c(OC)c2)C1=O (configuration not stated) | nt | nt | 10µM* | nt | 4%
Cc1ccc(S(=O)(=O)NCCCNc2ccc([N+](=O)[O-])cc2)cc1 | nt | nt | 14µM* | nt | 21%
COC(=O)C/C=C\[C@@H](C)[C@@H](/C=N\O[C@@H](C)CN1CCCCc2nc(C)c(C)cc21)NS(=O)(=O)c1ccc(C)cc1 | nt | nt | 13%[13.5 µM] | nt | nt
Cc1ccc(/C=C2/NC(=O)N(Cc3ccccc3)C2=O)s1 | 3 | ? | ? | -20% | 0%[38.3 µM]
CC(C)c1onc(C(=O)N2CCCCC2C)c1[N+](=O)[O-] (configuration not stated) | nt | -12 | -14% | ? | 2%
S=C(NCc1ccccn1)Nc1ccccc1 | nt | -17 | 10% | -12% | -1%
CCOC(=O)c1c(NC(=O)CN2CCOCC2)sc2c1CCCC2=O | -9 | -13 | ? | -13% | -14%[38.3 µM]
O=c1cc(-c2ccccc2)oc2cc(O)c(O)cc12 | nt | nt | 2% | 18µM* | 1%
COc1ccc(C(=O)N/N=c2\oc3ccccc3cc2C(=O)NCc2ccccc2)cc1 | 10 | 31 | 11µM* | -5% | 14%
Cc1ccc2nc(SCC(=O)NCc3cccs3)c(C#N)cc2c1 | ? | -25 | 7% | -13% | 13µM*
CCCNC(=O)c1ccc(CNc2c(N3CCC(C(=O)OCC)CC3)c(=O)c2=O)cc1 | 8 | -17 | ? | 4.5µM* | -11%[38.3 µM]
SMILES | IMPase cell inh | PNC assembly inh | ALDH1A1 inh | HPGD block | IMPase Li cell
O=C1C(SCCO)=C(SCCO)C(=O)c2ccccc21 | 36 | nt | 18µM* | 2.8µM*! | 64%
Cc1ccccc1-n1c2nc(=O)[nH]c(=O)c-2cc2c(Cl)cccc21 | 3 | nt | nt | nt | nt
Cc1ccc(S(=O)(=O)Oc2ccccc2/C=N/O)cc1 | nt | nt | -14% | nt | 7%
CCCCC(=O)N(C)C | nt | nt | ? | -5% | -7%
CC1=NN=C(c2ccccc2)C(c2c[nH]c3ccccc23)N1O (configuration not stated) | nt | -114* | 0% | -5% | -2%
COc1ccccc1CNc1ncnc2ccc(-c3cccc(NS(C)(=O)=O)c3)cc12 | nt | nt | ? | nt | 18%
CC(=O)Nc1ccc(OCC(O)CNC2CCCC2)cc1 (configuration not stated) | ? | 14 | 18µM* | -9% | 20%[38.3 µM]
Cc1cccc(-c2oc(C)c(C)[n+]2[O-])c1 | 4 | 12 | 3.5µM* | -12% | -5%[38.3 µM]
CCOC(=O)Cc1csc(NC(=O)c2csc3c2CCCC3)n1 | -3 | -16 | 14µM* | ? | 15%[38.3 µM]
CCOC(=O)Cn1c(=O)c2c(nc(N3CCCCC3)n2Cc2ccccc2)n(C)c1=O | 9 | -23 | 14µM* | -10% | 33%[38.3 µM]
COc1ccc(CCNc2oc(COc3ccc(Br)cc3)nc2C#N)cc1OC | 23 | -6 | 4% | -12% | 19%[38.3 µM]
CCCc1cc(C(=O)Cc2ccc(F)cc2)c(O)cc1O | -1 | 17 | -1% | -23% | -8%[38.3 µM]
Cc1c(NC(=O)/C(C#N)=C/c2ccc(-c3cccc(Cl)c3)o2)c(=O)n(-c2ccccc2)n1C | 1 | -26 | 4% | 18µM* | 12%
O=C(NCCN1CCOCC1)c1ccc(-n2c(=O)c(=O)[nH]c3ccccc32)cc1 | nt | nt | 4% | -15% | nt
CCCCNc1c([N+](=O)[O-])c(=O)n(C)c2ccccc12 | nt | nt | -8% | nt | 7%
O=C(Cc1ccccc1)NCC(=O)OCC(=O)c1ccc([N+](=O)[O-])cc1 | nt | ? | 1.4µM* | -2% | -2%
CCOC(=O)C1=C(c2ccccc2)NC(=S)NC1C (configuration not stated) | -9 | ? | 2µM* | -8% | 3%[38.3 µM]
COC(=O)c1sccc1NC(=O)C1C2C=CC(O2)C1C(=O)O (configuration not stated) | -5 | ? | 1% | 1% | -4%[38.3 µM]
Cc1ccccc1OCCOc1ccccc1C=C(C#N)C#N | nt | 55 | 3.5µM* | -13% | 7%
COc1ccccc1CNC(=O)c1ccc2c(=O)n(CCCN3CCCC3=O)c(=S)[nH]c2c1 | nt | nt | 2µM* | nt | -6%
O=C(NCCn1cccc1)c1cccc2ccccc12 | -13 | 12 | -4% | 32µM* | -5%[38.3 µM]
CC(Sc1nc(-c2ccccc2)cc(C(F)(F)F)n1)C(=O)NCc1ccco1 (configuration not stated) | 2 | -17 | -9% | -11% | 34%[38.3 µM]
CCOc1cc(C(=O)Nc2ccc(S(=O)(=O)N3CCOCC3)cc2)cc(OCC)c1OCC | 6 | -10 | -3% | -8% | -7%[38.3 µM]
COc1cccc(N(C(=O)Cn2nnc(-c3ccc(Cl)cc3)n2)C(C(=O)NCC2CCCO2)c2ccc(C)cc2)c1 (configuration not stated) | nt | nt | 4% | nt | 2%

Bioassay records deposited in PubChem BioAssay by National Center for Advancing Translational Sciences (NCATS).
